# Publication PMC7862700, “An all-to-all approach to the identification of sequence-specific readers for epigenetic DNA modifications on cytosine”
# What was measured:
# Test in all cases: DAPPL (digital affinity profiling via proximity ligation, sequencing); 10 mM Tris-HCl pH 7.5, 50 mM NaCl, 1 mM DTT, 4% glycerol, room temperature, 30 min; GST-TFs on glutathione beads, 16-mer random dsDNA library, 0.1% formaldehyde crosslink after washing; high values mean tight binding
# FEV = molecular target: T1, FEV (Homo sapiens, UniProt Q99581 1-238); details: protein: recombinant; tags: N-terminal GST; dsDNA, one strand shown
# T1 sequence: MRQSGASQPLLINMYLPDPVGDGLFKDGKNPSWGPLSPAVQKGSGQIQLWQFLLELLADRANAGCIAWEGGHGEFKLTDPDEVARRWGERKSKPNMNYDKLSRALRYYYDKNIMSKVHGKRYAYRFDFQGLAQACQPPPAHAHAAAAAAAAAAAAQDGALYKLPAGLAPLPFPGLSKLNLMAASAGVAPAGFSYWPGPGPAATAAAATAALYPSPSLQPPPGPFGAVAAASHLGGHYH
# Outline: (§1)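 Human transcription factors carrying a GST fusion were produced in yeast, bound to glutathione beads, tagged with DNA barcodes and pooled together with a tag-only sample. Each pool was held with 200 nmole of a random double-stranded 16-mer DNA library in Tris/NaCl/DTT/glycerol buffer for 30 min at room temperature, then washed, crosslinked in 0.1% formaldehyde, proximity-ligated with BsaI/T4 ligase (1 h, 37 °C), PCR-amplified and sequenced on an Illumina NextSeq500. Binding signal is the read frequency of each hexamer for a given factor divided by its frequency in the tag-only sample.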
# ETV5 = ETV5 (Homo sapiens, UniProt P41161 1-510); details: protein: recombinant; tags: N-terminal GST; dsDNA, one strand shown
# Outline: as §1
# HSF1 = HSF1 (Homo sapiens, UniProt Q00613 1-529); details: protein: recombinant; tags: N-terminal GST; chain copies: 3; dsDNA, one strand shown
# Outline: as §1
# ELF4 = ELF4 (Homo sapiens, UniProt Q99607 1-663); details: protein: recombinant; tags: N-terminal GST; dsDNA, one strand shown
# Outline: as §1
# ELK4 = molecular target: T2, ELK4 (Homo sapiens, UniProt P28324-2 1-405); details: protein: recombinant; tags: N-terminal GST; dsDNA, one strand shown
# T2 sequence: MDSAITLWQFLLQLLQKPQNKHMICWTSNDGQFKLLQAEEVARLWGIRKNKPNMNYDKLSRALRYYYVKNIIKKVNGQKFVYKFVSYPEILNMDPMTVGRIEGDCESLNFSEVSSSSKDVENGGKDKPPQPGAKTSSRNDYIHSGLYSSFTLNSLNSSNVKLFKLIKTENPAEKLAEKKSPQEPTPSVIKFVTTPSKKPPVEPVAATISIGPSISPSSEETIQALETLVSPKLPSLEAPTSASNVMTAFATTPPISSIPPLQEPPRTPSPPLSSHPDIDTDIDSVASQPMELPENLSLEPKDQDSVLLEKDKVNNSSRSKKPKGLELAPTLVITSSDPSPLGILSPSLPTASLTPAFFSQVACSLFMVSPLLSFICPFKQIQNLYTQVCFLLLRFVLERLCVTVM
# Outline: as §1
# ETV2 = molecular target: T3, ETV2 (Homo sapiens, UniProt O00321 1-342); details: protein: recombinant; tags: N-terminal GST; dsDNA, one strand shown
# T3 sequence: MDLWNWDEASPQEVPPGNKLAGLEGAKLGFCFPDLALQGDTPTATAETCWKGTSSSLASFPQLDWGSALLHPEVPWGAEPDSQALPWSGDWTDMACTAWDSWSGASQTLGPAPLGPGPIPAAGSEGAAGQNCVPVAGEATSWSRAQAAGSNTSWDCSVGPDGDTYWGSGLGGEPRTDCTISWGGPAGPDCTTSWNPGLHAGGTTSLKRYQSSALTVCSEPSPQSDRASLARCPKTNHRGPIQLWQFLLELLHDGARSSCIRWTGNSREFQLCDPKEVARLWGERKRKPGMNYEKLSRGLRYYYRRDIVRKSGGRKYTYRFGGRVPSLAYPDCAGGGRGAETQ
# Outline: as §1
# ELF3 = molecular target: T4, ELF3 (Homo sapiens, UniProt P78545 1-371); details: protein: recombinant; tags: N-terminal GST; dsDNA, one strand shown
# T4 sequence: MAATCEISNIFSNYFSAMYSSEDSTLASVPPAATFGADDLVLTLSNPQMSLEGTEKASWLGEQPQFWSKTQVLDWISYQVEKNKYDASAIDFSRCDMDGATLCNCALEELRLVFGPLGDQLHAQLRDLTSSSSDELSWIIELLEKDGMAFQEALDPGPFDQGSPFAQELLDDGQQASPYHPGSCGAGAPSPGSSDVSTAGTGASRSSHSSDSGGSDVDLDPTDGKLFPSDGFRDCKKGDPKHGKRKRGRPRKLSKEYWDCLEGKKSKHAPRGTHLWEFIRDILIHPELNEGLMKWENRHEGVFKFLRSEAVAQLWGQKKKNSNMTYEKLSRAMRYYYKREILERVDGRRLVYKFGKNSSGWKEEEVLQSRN
# Outline: as §1
# CRX = CRX (Homo sapiens, UniProt O43186 1-299); details: protein: recombinant; tags: N-terminal GST; dsDNA, one strand shown
# Outline: as §1
# ETV1 = ETV1 (Homo sapiens, UniProt P50549 1-477); details: protein: recombinant; tags: N-terminal GST; dsDNA, one strand shown
# Outline: as §1
# SPIC = molecular target: T5, SPIC (Homo sapiens, UniProt Q8N5J4 1-248); details: protein: recombinant; tags: N-terminal GST; dsDNA, one strand shown
# T5 sequence: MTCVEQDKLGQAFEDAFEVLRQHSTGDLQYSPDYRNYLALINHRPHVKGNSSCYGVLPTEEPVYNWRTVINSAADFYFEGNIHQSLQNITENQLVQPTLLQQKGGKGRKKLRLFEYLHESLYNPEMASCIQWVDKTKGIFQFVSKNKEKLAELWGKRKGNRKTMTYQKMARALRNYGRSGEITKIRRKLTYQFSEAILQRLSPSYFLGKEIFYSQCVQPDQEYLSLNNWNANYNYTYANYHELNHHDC
# Outline: as §1
# ETV5, sequence (P41161 whole entry): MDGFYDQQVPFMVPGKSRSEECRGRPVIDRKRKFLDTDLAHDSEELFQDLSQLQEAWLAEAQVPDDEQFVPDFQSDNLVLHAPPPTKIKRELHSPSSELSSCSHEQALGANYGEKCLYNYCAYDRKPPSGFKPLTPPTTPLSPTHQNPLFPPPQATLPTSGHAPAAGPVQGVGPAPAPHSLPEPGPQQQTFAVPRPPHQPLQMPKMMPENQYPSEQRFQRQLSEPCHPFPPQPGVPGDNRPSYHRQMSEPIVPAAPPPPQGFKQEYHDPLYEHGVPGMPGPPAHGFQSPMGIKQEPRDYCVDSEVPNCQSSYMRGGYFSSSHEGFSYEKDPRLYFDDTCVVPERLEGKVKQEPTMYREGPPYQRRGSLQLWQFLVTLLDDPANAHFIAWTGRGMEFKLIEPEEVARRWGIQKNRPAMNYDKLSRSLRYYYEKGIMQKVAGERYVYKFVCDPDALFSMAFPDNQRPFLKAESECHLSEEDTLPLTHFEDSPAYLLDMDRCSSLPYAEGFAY
# HSF1, sequence (Q00613 whole entry): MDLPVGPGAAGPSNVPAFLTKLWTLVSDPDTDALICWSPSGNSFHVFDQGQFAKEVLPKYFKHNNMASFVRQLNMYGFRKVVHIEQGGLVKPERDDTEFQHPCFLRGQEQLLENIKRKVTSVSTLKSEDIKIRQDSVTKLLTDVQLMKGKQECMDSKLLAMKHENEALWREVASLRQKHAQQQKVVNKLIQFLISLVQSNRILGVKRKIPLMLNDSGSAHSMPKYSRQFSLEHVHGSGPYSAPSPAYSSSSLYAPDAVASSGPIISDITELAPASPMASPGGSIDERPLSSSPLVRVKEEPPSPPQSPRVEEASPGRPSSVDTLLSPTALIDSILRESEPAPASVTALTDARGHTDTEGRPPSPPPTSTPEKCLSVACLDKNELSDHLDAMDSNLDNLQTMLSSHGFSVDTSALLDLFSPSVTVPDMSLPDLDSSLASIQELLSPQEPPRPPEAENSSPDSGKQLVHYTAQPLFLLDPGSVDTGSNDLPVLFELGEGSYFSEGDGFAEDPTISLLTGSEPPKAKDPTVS
# ELF4, sequence (Q99607 whole entry): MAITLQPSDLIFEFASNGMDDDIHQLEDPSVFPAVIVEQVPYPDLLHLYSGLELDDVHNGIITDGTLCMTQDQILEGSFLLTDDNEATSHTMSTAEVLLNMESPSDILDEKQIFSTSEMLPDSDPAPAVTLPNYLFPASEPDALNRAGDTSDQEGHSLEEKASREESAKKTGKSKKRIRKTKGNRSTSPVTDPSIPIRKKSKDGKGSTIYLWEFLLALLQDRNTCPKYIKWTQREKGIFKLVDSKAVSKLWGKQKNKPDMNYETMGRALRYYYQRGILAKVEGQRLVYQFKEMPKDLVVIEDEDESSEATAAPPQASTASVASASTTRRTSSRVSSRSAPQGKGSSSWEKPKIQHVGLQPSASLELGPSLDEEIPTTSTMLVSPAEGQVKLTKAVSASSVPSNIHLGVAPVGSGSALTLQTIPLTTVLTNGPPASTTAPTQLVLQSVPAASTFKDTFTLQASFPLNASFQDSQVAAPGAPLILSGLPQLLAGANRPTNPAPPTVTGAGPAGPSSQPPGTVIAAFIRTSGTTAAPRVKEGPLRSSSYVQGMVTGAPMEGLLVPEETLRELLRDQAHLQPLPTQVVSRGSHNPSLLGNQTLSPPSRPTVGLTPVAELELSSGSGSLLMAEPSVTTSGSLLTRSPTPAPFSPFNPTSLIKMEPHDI
# ETV1, sequence (P50549 whole entry): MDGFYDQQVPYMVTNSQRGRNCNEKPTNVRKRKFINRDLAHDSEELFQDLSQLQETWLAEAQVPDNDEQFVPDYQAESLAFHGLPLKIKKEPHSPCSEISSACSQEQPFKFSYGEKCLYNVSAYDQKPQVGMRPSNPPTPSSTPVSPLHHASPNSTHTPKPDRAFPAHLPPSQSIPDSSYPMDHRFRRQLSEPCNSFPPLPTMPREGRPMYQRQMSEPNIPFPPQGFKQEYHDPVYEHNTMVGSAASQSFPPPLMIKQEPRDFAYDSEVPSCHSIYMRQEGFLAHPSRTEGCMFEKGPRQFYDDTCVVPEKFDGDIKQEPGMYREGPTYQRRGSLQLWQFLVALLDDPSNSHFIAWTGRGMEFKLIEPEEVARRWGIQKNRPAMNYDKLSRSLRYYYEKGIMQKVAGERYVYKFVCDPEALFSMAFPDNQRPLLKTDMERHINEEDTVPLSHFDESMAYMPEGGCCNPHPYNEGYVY
# CRX, sequence (O43186 whole entry): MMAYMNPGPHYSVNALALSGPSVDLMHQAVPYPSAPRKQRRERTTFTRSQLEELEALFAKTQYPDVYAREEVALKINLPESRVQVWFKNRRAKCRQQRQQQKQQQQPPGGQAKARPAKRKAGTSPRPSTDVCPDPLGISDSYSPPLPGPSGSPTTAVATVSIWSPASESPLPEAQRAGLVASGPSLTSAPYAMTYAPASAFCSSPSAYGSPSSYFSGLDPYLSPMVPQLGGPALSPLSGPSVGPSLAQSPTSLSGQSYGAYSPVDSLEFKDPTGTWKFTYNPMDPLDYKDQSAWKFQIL
Sequence,binding signal (FEV),binding signal (ETV5),binding signal (HSF1),binding signal (ELF4),binding signal (ELK4),binding signal (ETV2),binding signal (ELF3),binding signal (CRX),binding signal (ETV1),binding signal (SPIC)
AAGCTC,"1.14 fold enrichment (6-mer frequency, TF over GST control)","1.16 fold enrichment (6-mer frequency, TF over GST control)","1.42 fold enrichment (6-mer frequency, TF over GST control)","1.21 fold enrichment (6-mer frequency, TF over GST control)","1.2 fold enrichment (6-mer frequency, TF over GST control)","1.15 fold enrichment (6-mer frequency, TF over GST control)","1.2 fold enrichment (6-mer frequency, TF over GST control)","1.68 fold enrichment (6-mer frequency, TF over GST control)","1.22 fold enrichment (6-mer frequency, TF over GST control)",
TGACTA,"1.01 fold enrichment (6-mer frequency, TF over GST control)","1.04 fold enrichment (6-mer frequency, TF over GST control)","1.04 fold enrichment (6-mer frequency, TF over GST control)","1.09 fold enrichment (6-mer frequency, TF over GST control)","1.06 fold enrichment (6-mer frequency, TF over GST control)","1.17 fold enrichment (6-mer frequency, TF over GST control)","1.08 fold enrichment (6-mer frequency, TF over GST control)","1.17 fold enrichment (6-mer frequency, TF over GST control)","1.15 fold enrichment (6-mer frequency, TF over GST control)",
TACTAG,,"1.05 fold enrichment (6-mer frequency, TF over GST control)","1.81 fold enrichment (6-mer frequency, TF over GST control)",,,"1.17 fold enrichment (6-mer frequency, TF over GST control)",,"1.3 fold enrichment (6-mer frequency, TF over GST control)",,"1.02 fold enrichment (6-mer frequency, TF over GST control)"
AACCAT,"1.15 fold enrichment (6-mer frequency, TF over GST control)","1.15 fold enrichment (6-mer frequency, TF over GST control)","1.15 fold enrichment (6-mer frequency, TF over GST control)","1.15 fold enrichment (6-mer frequency, TF over GST control)","1.21 fold enrichment (6-mer frequency, TF over GST control)","1.2 fold enrichment (6-mer frequency, TF over GST control)","1.1 fold enrichment (6-mer frequency, TF over GST control)","1.05 fold enrichment (6-mer frequency, TF over GST control)","1.06 fold enrichment (6-mer frequency, TF over GST control)",
AGGTAT,,"1.02 fold enrichment (6-mer frequency, TF over GST control)","1.07 fold enrichment (6-mer frequency, TF over GST control)","1.02 fold enrichment (6-mer frequency, TF over GST control)","1.03 fold enrichment (6-mer frequency, TF over GST control)","1.03 fold enrichment (6-mer frequency, TF over GST control)","1.12 fold enrichment (6-mer frequency, TF over GST control)","1.05 fold enrichment (6-mer frequency, TF over GST control)","1.02 fold enrichment (6-mer frequency, TF over GST control)",
AGGGCT,"1.03 fold enrichment (6-mer frequency, TF over GST control)","1.06 fold enrichment (6-mer frequency, TF over GST control)","1.03 fold enrichment (6-mer frequency, TF over GST control)","1.07 fold enrichment (6-mer frequency, TF over GST control)","1.02 fold enrichment (6-mer frequency, TF over GST control)",,,"1.26 fold enrichment (6-mer frequency, TF over GST control)","1.11 fold enrichment (6-mer frequency, TF over GST control)",
GCATTC,"1.08 fold enrichment (6-mer frequency, TF over GST control)","1.1 fold enrichment (6-mer frequency, TF over GST control)","1.17 fold enrichment (6-mer frequency, TF over GST control)","1.1 fold enrichment (6-mer frequency, TF over GST control)","1.05 fold enrichment (6-mer frequency, TF over GST control)","1.09 fold enrichment (6-mer frequency, TF over GST control)","1.11 fold enrichment (6-mer frequency, TF over GST control)",,"1.24 fold enrichment (6-mer frequency, TF over GST control)",
CGATCG,"1.03 fold enrichment (6-mer frequency, TF over GST control)","1.03 fold enrichment (6-mer frequency, TF over GST control)","1.09 fold enrichment (6-mer frequency, TF over GST control)","1.04 fold enrichment (6-mer frequency, TF over GST control)","1.13 fold enrichment (6-mer frequency, TF over GST control)","1.12 fold enrichment (6-mer frequency, TF over GST control)","1.08 fold enrichment (6-mer frequency, TF over GST control)",,"1.03 fold enrichment (6-mer frequency, TF over GST control)",
CATAAA,"1 fold enrichment (6-mer frequency, TF over GST control)","1.03 fold enrichment (6-mer frequency, TF over GST control)","1.07 fold enrichment (6-mer frequency, TF over GST control)","1.06 fold enrichment (6-mer frequency, TF over GST control)",,,"1.08 fold enrichment (6-mer frequency, TF over GST control)","1.11 fold enrichment (6-mer frequency, TF over GST control)","1.03 fold enrichment (6-mer frequency, TF over GST control)",
ATTGTC,"1.11 fold enrichment (6-mer frequency, TF over GST control)","1.14 fold enrichment (6-mer frequency, TF over GST control)","1.04 fold enrichment (6-mer frequency, TF over GST control)","1.08 fold enrichment (6-mer frequency, TF over GST control)","1.17 fold enrichment (6-mer frequency, TF over GST control)","1.14 fold enrichment (6-mer frequency, TF over GST control)",,"1.06 fold enrichment (6-mer frequency, TF over GST control)","1.21 fold enrichment (6-mer frequency, TF over GST control)",
TATCAA,,"1.03 fold enrichment (6-mer frequency, TF over GST control)","1.01 fold enrichment (6-mer frequency, TF over GST control)","1.03 fold enrichment (6-mer frequency, TF over GST control)","1.09 fold enrichment (6-mer frequency, TF over GST control)","1.11 fold enrichment (6-mer frequency, TF over GST control)",,"1.21 fold enrichment (6-mer frequency, TF over GST control)","1.01 fold enrichment (6-mer frequency, TF over GST control)",
CGGCTA,"1.23 fold enrichment (6-mer frequency, TF over GST control)","1.19 fold enrichment (6-mer frequency, TF over GST control)","1.07 fold enrichment (6-mer frequency, TF over GST control)","1.07 fold enrichment (6-mer frequency, TF over GST control)","1.11 fold enrichment (6-mer frequency, TF over GST control)",,"1.05 fold enrichment (6-mer frequency, TF over GST control)","1.18 fold enrichment (6-mer frequency, TF over GST control)","1.2 fold enrichment (6-mer frequency, TF over GST control)",
GAACCA,,"1.02 fold enrichment (6-mer frequency, TF over GST control)","1.03 fold enrichment (6-mer frequency, TF over GST control)","1.02 fold enrichment (6-mer frequency, TF over GST control)","1.06 fold enrichment (6-mer frequency, TF over GST control)","1.02 fold enrichment (6-mer frequency, TF over GST control)","1.09 fold enrichment (6-mer frequency, TF over GST control)",,"1 fold enrichment (6-mer frequency, TF over GST control)",
TCGATG,,"1.11 fold enrichment (6-mer frequency, TF over GST control)","1.26 fold enrichment (6-mer frequency, TF over GST control)","1.2 fold enrichment (6-mer frequency, TF over GST control)","1.09 fold enrichment (6-mer frequency, TF over GST control)","1.03 fold enrichment (6-mer frequency, TF over GST control)","1.1 fold enrichment (6-mer frequency, TF over GST control)",,"1.11 fold enrichment (6-mer frequency, TF over GST control)",
AGCTGC,"1.15 fold enrichment (6-mer frequency, TF over GST control)","1.06 fold enrichment (6-mer frequency, TF over GST control)","1.04 fold enrichment (6-mer frequency, TF over GST control)","1.16 fold enrichment (6-mer frequency, TF over GST control)","1.11 fold enrichment (6-mer frequency, TF over GST control)","1.22 fold enrichment (6-mer frequency, TF over GST control)","1.08 fold enrichment (6-mer frequency, TF over GST control)","1.13 fold enrichment (6-mer frequency, TF over GST control)","1.18 fold enrichment (6-mer frequency, TF over GST control)",
TAGATC,"1.06 fold enrichment (6-mer frequency, TF over GST control)","1.06 fold enrichment (6-mer frequency, TF over GST control)","1.49 fold enrichment (6-mer frequency, TF over GST control)","1.13 fold enrichment (6-mer frequency, TF over GST control)",,"1.2 fold enrichment (6-mer frequency, TF over GST control)",,"1.51 fold enrichment (6-mer frequency, TF over GST control)","1.04 fold enrichment (6-mer frequency, TF over GST control)",
